Inconclusive results are not listed. The source made the active and inactive calls. The call rests on the fitted dose curve; in most records, active means well fitted inhibition curve with a large enough effect; inconclusive means small, poorly fitted or top-dose-only effect; inactive means flat fitted curve, though single readings scatter.
Key:
Assay in all cases: qHTS profiling for inhibitors of Plasmodium falciparum proliferation (AID 504749); further: nearly all actives have a fitted effect of over 60% in size
Details in all cases: P. falciparum in erythrocytes, SYBR Green DNA, 72 h; series mostly up to 28.7 µM
CP237 = test system: CP237
Method in brief: (§1)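 Three-day growth assay of blood-stage parasites in erythrocytes (0.3% parasitemia, 2.5% hematocrit) at 37 C, 5% CO2, quantified by SYBR Green DNA staining after overnight detergent lysis.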

CP238 = test system: CP238
Method in brief: as §1

CP247 = test system: CP247
Method in brief: as §1

CP250 = test system: CP250
Method in brief: as §1

CP252 = test system: CP252
Method in brief: as §1

CP256 = test system: CP256
Method in brief: as §1

CP260 = test system: CP260
Method in brief: as §1

CP262 = test system: CP262
Method in brief: as §1

CP265 = test system: CP265
Method in brief: as §1

CP266 = test system: CP266
Method in brief: as §1

CP268 = test system: CP268
Method in brief: as §1

CP269 = test system: CP269
Method in brief: as §1

CP286 = test system: CP286
Method in brief: as §1

CP291 = test system: CP291
Method in brief: as §1

CP297 = test system: CP297
Method in brief: as §1

CP305 = test system: CP305
Method in brief: as §1

CP315 = test system: CP315
Method in brief: as §1

CP325 = test system: CP325
Method in brief: as §1

CP329 = test system: CP329
Method in brief: as §1

CP335 = test system: CP335
Method in brief: as §1

Measured: Potency
Potency means the concentration at half of the fitted maximal effect.

Cc1c(C)c2c(c(C)c1O)CC[C@@](C)(CCC[C@@H](C)CCC[C@@H](C)CCCC(C)C)O2
inactive: all assays above

CC(=O)Oc1c(C)cc(OCC(O)CNC(C)C)c(C)c1C (centres undefined)
inactive: all assays above

CCCCCCCC/C=C\CCCCCCCC(=O)O
inactive: all assays above

C[C@H]1C[C@H]2[C@@H]3CCC4=CC(=O)C=C[C@]4(C)[C@@]3(F)[C@@H](O)C[C@]2(C)[C@@]1(O)C(=O)CO
inactive: all assays above

CC(C)(C)C(=O)OCOC(=O)[C@@H]1N2C(=O)[C@@H](N=CN3CCCCCC3)[C@H]2SC1(C)C
inactive: all assays above

CCCCC(C)(O)C/C=C/[C@H]1[C@H](O)CC(=O)[C@@H]1CCCCCCC(=O)OC (some centres undefined)
inactive: all assays above

C=CCSSSCC=C
inactive: all assays above

CCCCCCCCCCCCCCCC(=O)OCC(COC(=O)CCCCCCCCCCCCCCC)OC(=O)CCCCCCCCCCCCCCC
inactive: all assays above

CCOC(C)=O
inactive: all assays above

CCC(=O)NCCC1CCc2ccc3c(c21)CCO3 (centres undefined)
inactive: all assays above

C[C@]12O[C@H](C[C@]1(O)CO)n1c3ccccc3c3c4c(c5c6ccccc6n2c5c31)CNC4=O
active: CP237 224 nM | CP238 282 nM | CP247 224 nM | CP250 251 nM | CP252 316 nM | CP256 398 nM | CP260 224 nM | CP262 426 nM | CP265 447 nM | CP266 675 nM | CP268 536 nM | CP269 269 nM | CP286 224 nM | CP291 338 nM | CP297 379 nM | CP305 601 nM | CP315 426 nM | CP325 536 nM | CP329 426 nM | CP335 239 nM

C[C@@H]1CCC2[C@@H](C)[C@@H](O)O[C@@H]3O[C@@]4(C)CC[C@@H]1[C@@]23OO4 (some centres undefined)
active: CP237 1.6 nM | CP238 2.2 nM | CP247 3.2 nM | CP250 2.8 nM | CP252 2.5 nM | CP256 2.2 nM | CP260 1.3 nM | CP262 6 nM | CP265 0.9 nM | CP266 7.6 nM | CP268 3.8 nM | CP269 4.8 nM | CP286 2.5 nM | CP291 4.3 nM | CP297 4.8 nM | CP305 3.8 nM | CP315 6.7 nM | CP325 4.8 nM | CP329 6 nM | CP335 2.7 nM

Cc1cc(C(=O)NNCc2ccccc2)no1
inactive: all assays above

CCCC(=O)Nc1ncnc2c1ncn2C1OC2COP(=O)(O)OC2C1OC(=O)CCC (centres undefined)
inactive: all assays above

Cc1ccccc1
inactive: all assays above

COC(F)(F)C(Cl)Cl
inactive: all assays above

Oc1cc(O)c2c(c1)OC(c1ccc(O)c(O)c1)C(O)C2 (centres undefined)
not listed: CP335
inactive: all other assays above

COCC(=O)Nc1cc(Sc2ccccc2)ccc1N=C(NC(=O)OC)NC(=O)OC
inactive: all assays above

CCN(CC)Cc1cc(Nc2ccnc3cc(Cl)ccc23)ccc1O
active: CP237 35.5 nM | CP238 89.1 nM | CP247 100 nM | CP250 17.8 nM | CP252 100 nM | CP256 89.1 nM | CP260 20 nM | CP262 72.1 nM | CP265 20 nM | CP266 102 nM | CP268 51 nM | CP269 45.5 nM | CP286 31.6 nM | CP291 45.5 nM | CP297 90.7 nM | CP305 40.5 nM | CP315 287 nM | CP325 57.3 nM | CP329 90.7 nM | CP335 40.5 nM

CC1(C)S[C@@H]2[C@H](NC(=O)[C@@H](NC(=O)N3CCNC3=O)c3ccccc3)C(=O)N2[C@H]1C(=O)O
inactive: all assays above

O=C1C(=O)c2ncccc2-c2cccnc21
active: CP237 1000 nM | CP238 1000 nM | CP247 1580 nM | CP250 1260 nM | CP252 2510 nM | CP256 1000 nM | CP260 891 nM | CP262 6010 nM | CP265 891 nM | CP266 849 nM | CP268 1510 nM | CP269 1200 nM | CP286 1000 nM | CP291 1690 nM | CP297 1070 nM | CP305 1200 nM | CP315 2690 nM | CP325 1900 nM | CP329 1200 nM | CP335 536 nM

COC(=O)[C@H]1[C@H]2C[C@@H]3c4[nH]c5ccccc5c4CCN3C[C@H]2C[C@@H](OC(=O)c2cc(OC)c(OC)c(OC)c2)[C@@H]1OC
active: CP237 126 nM | CP238 355 nM | CP247 398 nM | CP250 447 nM | CP252 398 nM | CP256 398 nM | CP260 282 nM | CP262 1200 nM | CP265 398 nM | CP266 1070 nM | CP268 601 nM | CP269 675 nM | CP286 282 nM | CP291 675 nM | CP297 190 nM | CP305 849 nM | CP315 849 nM | CP325 757 nM | CP329 151 nM | CP335 151 nM

CCCCCCCCCCCCCC[n+]1ccc(C)cc1
active: CP237 3550 nM | CP238 4470 nM | CP247 3980 nM | CP250 3980 nM | CP252 4470 nM | CP256 5010 nM | CP260 2510 nM | CP265 4470 nM | CP266 4260 nM | CP268 1690 nM | CP269 1690 nM | CP286 1260 nM | CP291 4260 nM | CP297 4780 nM | CP305 2390 nM | CP315 4780 nM | CP325 3380 nM | CP329 4260 nM | CP335 4260 nM
inactive: CP262
